Measurements taken from PubChem BioAssay (NCATS).
Inconclusive results are not listed. Some structures have more than one record in an assay (separate samples or runs), and their calls can disagree. Activity calls are given as the source filed them. Unless noted, the call rests on the fitted dose curve; in most records, active means well fitted curve in the direction sought with a large enough effect; inconclusive means small, poorly fitted or top-dose-only effect, or another doubt; inactive means no such curve, though single readings can be large; an effect the other way counts as inactive or inconclusive.

System: not listed separately
Assay: qHTS assay for small molecule activators of the p53 signaling pathway (AID 651743; active means well fitted activation curve with a large enough effect in the signal ratio, not every such curve was filed as active; the % refers to the signal ratio; further: % of control where 0% means no effect)
Conditions: HCT-116 p53RE-bla, beta-lactamase FRET ratio, 16 h; activation: active compounds read high
In short: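 p53RE-bla HCT-116 cells carrying a beta-lactamase reporter under p53 response elements were exposed to compounds for 16 hours at 37 C. Reporter activity read as fluorescence after 2 hours at room temperature with LiveBLAzer B/G FRET substrate.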
For `COc1cc(OC)nc(Sc2cccc(Cl)c2C(=O)O)n1`, the activation was -0.496% (inactive).
With `ClC1=C(Cl)C2(Cl)C3C4OC4C(Cl)C3C1(Cl)C2(Cl)Cl` (stereo not given) the activation was -0.997% (inactive).
For `c1ccc2c(c1)oc1ccccc12`, the activation was -2.47% (inactive).
For `CC(C)(C)OOC(C)(C)CCC(C)(C)OOC(C)(C)C`, the activation was 2.86% (inactive).
In the case of `ClC1=C(Cl)C(Cl)(Cl)C(Cl)=C1Cl`, the activation is reported as 12.3% (inactive).
For `OC(c1ccc(Cl)cc1)(c1cncnc1)c1ccccc1Cl` (stereo not given), the activation was -2.63% (inactive).
In the case of `CNC(=O)O/N=C(\C)SC`, the activation is reported as -0.165% (inactive).

System: not listed separately
Assay: qHTS assay for small molecule activators of the nuclear factor-kappa B (NF-kB) signaling pathway (AID 651749; active means well fitted activation curve with a large enough effect in the signal ratio; the % refers to the signal ratio; further: % of control where 0% means no effect)
Conditions: NF-kB-bla ME-180 cells, beta-lactamase FRET ratio, 16 h; activation: active compounds read high
In short: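 NF-kB-bla ME-180 cells carrying a beta-lactamase reporter under an NF-kB response element, 2,000 cells/well, exposed to compound for 16 hr at 37C; FRET-based beta-lactamase fluorescence read-out of pathway activation.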
For `CC/C(=N\OC/C=C/Cl)C1=C(O)CC(C2CCOCC2)CC1=O` (stereo not given), the activation was -1.9% (inactive).
For `COc1cc(OC)nc(Sc2cccc(Cl)c2C(=O)O)n1`, the activation was 0.833% (inactive).
For `ClC1=C(Cl)C2(Cl)C3C4OC4C(Cl)C3C1(Cl)C2(Cl)Cl` (stereo not given), the activation was 4.48% (inactive).
In the case of `c1ccc2c(c1)oc1ccccc12`, the activation is reported as -1.03% (inactive).
In the case of `N#Cc1c[nH]cc1-c1cccc2c1OC(F)(F)O2`, the activation is reported as -3.39% (inactive).
With `CNC(=O)O/N=C(\C)SC` the activation was -0.423% (inactive).

System: not listed separately
Assay: qHTS assay for environmental chemicals that activate the Aryl hydrocarbon Receptor (AhR) signaling pathway (AID 651777); further: nearly all actives have a fitted effect of over 15% in size; further: potency means the concentration at half of the fitted maximal effect; on activation: % of control where 0% means no effect
Conditions: 1A2-DRE human hepatoma cells, luciferase, 24 h; activation: active compounds read high
In short: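 Following a 24 hr incubation with test chemicals at 37 C and 5% CO2, 1A2-DRE human hepatoma cells received One-Glo reagent; after 30 min at room temperature, luciferase output reflected CYP1A2 induction via AhR.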
With `ClC1=C(Cl)C2(Cl)C3C4OC4C(Cl)C3C1(Cl)C2(Cl)Cl` (stereo not given) the activation was -0.371% (inactive).
In the case of `C1CC[CH]([Sn]([CH]2CCCCC2)[CH]2CCCCC2)CC1`, the activation is reported as 3.62% (inactive).
In the case of `OC(c1ccc(Cl)cc1)(c1cncnc1)c1ccccc1Cl` (stereo not given), the activation is reported as 2.31% (inactive).
For `CC1(C)C(C=C(Cl)Cl)[C@H]1C(=O)OCc1cccc(Oc2ccccc2)c1` (stereo not given in full), the activation was 0.692% (inactive).
For `CNC(=O)O/N=C(\C)SC`, the activation was -1.88% (inactive).
In the case of `CCc1cnc(C2=NC(C)(C(C)C)C(=O)N2)c(C(=O)O)c1` (stereo not given), the activation is reported as -2.09% (inactive).
With `O=C1C(Cl)=C(Cl)C(=O)c2ccccc21` the Potency was 50.1 µM (active).

Target: Peroxisome proliferator-activated receptor alpha (Homo sapiens) (UniProt Q07869)
Sequence (Q07869 whole entry, looked up): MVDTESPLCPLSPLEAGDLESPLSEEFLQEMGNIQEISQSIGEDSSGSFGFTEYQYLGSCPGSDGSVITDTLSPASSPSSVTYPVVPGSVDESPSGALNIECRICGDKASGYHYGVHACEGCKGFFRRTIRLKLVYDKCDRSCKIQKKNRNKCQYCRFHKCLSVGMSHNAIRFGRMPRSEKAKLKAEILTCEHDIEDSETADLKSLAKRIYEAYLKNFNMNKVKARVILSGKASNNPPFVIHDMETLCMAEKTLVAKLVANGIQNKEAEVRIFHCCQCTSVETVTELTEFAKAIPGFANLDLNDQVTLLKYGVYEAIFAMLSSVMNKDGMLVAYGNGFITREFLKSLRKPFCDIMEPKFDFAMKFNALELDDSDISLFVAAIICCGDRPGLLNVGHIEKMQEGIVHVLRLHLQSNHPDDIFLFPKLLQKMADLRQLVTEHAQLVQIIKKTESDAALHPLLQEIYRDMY
Assay: qHTS assay for small molecule agonists of the peroxisome proliferator-activated receptor alpha (PPARalpha) signaling pathway (AID 651778); further: % of control where 0% means no effect
Conditions: PathHunter PPARalpha complementation, chemiluminescence, 6 h; max response: active compounds read high
In short: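 Enzyme-fragment complementation assay in which ligand-bound PPARalpha translocates and forms an active enzyme that generates chemiluminescence. Cells were plated overnight, exposed to compound for 6 hr at 37 C, and then given detection reagent for 60 min at room temperature.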
In the case of `CC/C(=N\OC/C=C/Cl)C1=C(O)CC(C2CCOCC2)CC1=O` (stereo not given), the max response is reported as -0.709% (inactive).
In the case of `COc1cc(OC)nc(Sc2cccc(Cl)c2C(=O)O)n1`, the max response is reported as -1.08% (inactive).
With `CCOP(=O)(OCC)Oc1nc(Cl)c(Cl)cc1Cl` the max response was -1.51% (inactive).
In the case of `c1ccc2c(c1)oc1ccccc12`, the max response is reported as 0.628% (inactive).
With `C1CC[CH]([Sn]([CH]2CCCCC2)[CH]2CCCCC2)CC1` the max response was -0.731% (inactive).
For `N#Cc1c[nH]cc1-c1cccc2c1OC(F)(F)O2`, the max response was -0.738% (inactive).
With `CC(C)(C)OOC(C)(C)CCC(C)(C)OOC(C)(C)C` the max response was 0.675% (inactive).
With `OC(c1ccc(Cl)cc1)(c1cncnc1)c1ccccc1Cl` (stereo not given) the max response was -4.62% (inactive).
With `CNC(=O)O/N=C(\C)SC` the max response was -0.714% (inactive).
With `O=C1C(Cl)=C(Cl)C(=O)c2ccccc21` the max response was -10.7% (inactive).

System: not listed separately
Assay: qHTS assay for small molecule agonists of the antioxidant response element (ARE) signaling pathway measured by Nrf2-dependant transcriptional activity (AID 720636; active means well fitted curve in the direction sought with a large enough effect in the repeat runs; an effect the other way counts as inactive or inconclusive; further: potency means the concentration at half of the fitted maximal effect;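 on activation: HepG2 cells with an ARE-driven luciferase reporter; % of control where 0% means no effect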)
Conditions: ARE-luc HepG2, Nrf2 luciferase reporter, 16 h; series mostly up to 92.4 µM; activation: at the top concentration
In short: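 ONE-Glo luminescence, read 30 min after reagent addition at room temperature, reflected ARE reporter activity in HepG2 cells that had been incubated with compound for 16 hr at 37 C in 1% dialyzed FBS.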
For `CC/C(=N\OC/C=C/Cl)C1=C(O)CC(C2CCOCC2)CC1=O` (stereo not given), the “activation” value was 1.74% (inactive).
In the case of `S=C([S-])NCCNC(=S)[S-].[Mn+2]`, the Potency is reported as 61.1 µM (active).
In the case of `COc1cc(OC)nc(Sc2cccc(Cl)c2C(=O)O)n1`, the “activation” value is reported as -0.842% (inactive).
In the case of `CCOP(=O)(OCC)Oc1nc(Cl)c(Cl)cc1Cl`, the “activation” value is reported as 0.0521% (inactive).
In the case of `ClC1=C(Cl)C2(Cl)C3C4OC4C(Cl)C3C1(Cl)C2(Cl)Cl` (stereo not given), the “activation” value is reported as -0.104% (inactive).
With `c1ccc2c(c1)oc1ccccc12` the “activation” value was 1.16% (inactive).
In the case of `C1CC[CH]([Sn]([CH]2CCCCC2)[CH]2CCCCC2)CC1`, the Potency is reported as 13.7 µM (active).
In the case of `N#Cc1c[nH]cc1-c1cccc2c1OC(F)(F)O2`, the “activation” value is reported as -0.518% (inactive).
In the case of `CC(C)(C)OOC(C)(C)CCC(C)(C)OOC(C)(C)C`, the “activation” value is reported as 0.991% (inactive).
In the case of `OC(c1ccc(Cl)cc1)(c1cncnc1)c1ccccc1Cl` (stereo not given), the “activation” value is reported as -1.29% (inactive).
In the case of `CNC(=O)O/N=C(\C)SC`, the “activation” value is reported as -0.312% (inactive).
For `CCc1cnc(C2=NC(C)(C(C)C)C(=O)N2)c(C(=O)O)c1` (stereo not given), the “activation” value was -1.08% (inactive).

System: not listed separately
Assay: qHTS assay for small molecule agonists of the antioxidant response element (ARE) signaling pathway measured by Nrf2-dependant transcriptional activity - cell viability counter screen (AID 720653; active means well fitted curve in the direction sought with a large enough effect in the repeat runs; an effect the other way counts as inactive or inconclusive; further: potency means the concentration at half of the fitted maximal effect; on max response: on the % scale 0 is the no-effect control and ±100 the full control effect)
Conditions: ARE-bla HepG2 viability, CellTiter-Glo ATP luminescence, 16 h; max response: active compounds read low
In short: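 ARE-bla HepG2 cells treated with compounds for 16 h at 37C; this counter screen measures viability as intracellular ATP by CellTiter-Glo luminescence after 30 min at room temperature.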
In the case of `CC/C(=N\OC/C=C/Cl)C1=C(O)CC(C2CCOCC2)CC1=O` (stereo not given), the max response is reported as 1.41% (inactive).
In the case of `COc1cc(OC)nc(Sc2cccc(Cl)c2C(=O)O)n1`, the max response is reported as -2.11% (inactive).
In the case of `CCOP(=O)(OCC)Oc1nc(Cl)c(Cl)cc1Cl`, the max response is reported as 6.34% (inactive).
In the case of `ClC1=C(Cl)C2(Cl)C3C4OC4C(Cl)C3C1(Cl)C2(Cl)Cl` (stereo not given), the max response is reported as 0.273% (inactive).
With `c1ccc2c(c1)oc1ccccc12` the max response was -12.3% (inactive).
In the case of `N#Cc1c[nH]cc1-c1cccc2c1OC(F)(F)O2`, the max response is reported as -6.59% (inactive).
For `CC(C)(C)OOC(C)(C)CCC(C)(C)OOC(C)(C)C`, the max response was -14% (inactive).
In the case of `ClC1=C(Cl)C(Cl)(Cl)C(Cl)=C1Cl`, the max response is reported as -1.05% (inactive) and the Potency is reported as 35.5 µM (active).
With `OC(c1ccc(Cl)cc1)(c1cncnc1)c1ccccc1Cl` (stereo not given) the max response was -4.24% (inactive).
In the case of `CNC(=O)O/N=C(\C)SC`, the max response is reported as -4.43% (inactive).
With `CCc1cnc(C2=NC(C)(C(C)C)C(=O)N2)c(C(=O)O)c1` (stereo not given) the max response was 16.5% (inactive).

System: not listed separately
Assay: qHTS assay for cell viability of HEK293 cells (AID 743288); further: nearly all actives have a fitted effect of over 50% in size; further: potency means the concentration at half of the fitted maximal effect; on max response: on the % scale 0 is the no-effect control and ±100 the full control effect
Conditions: ATP luminescence (CellTiter-Glo), 18 h; max response: active compounds read low
In short: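 Total intracellular ATP, measured with a luciferase-coupled reagent, indicates the number of viable HEK293 cells. Exposure to test chemicals lasts 18 h at 37 C in 1,536-well format at 2,000 cells/well.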
In the case of `CC/C(=N\OC/C=C/Cl)C1=C(O)CC(C2CCOCC2)CC1=O` (stereo not given), the max response is reported as 3.9% (inactive).
In the case of `COc1cc(OC)nc(Sc2cccc(Cl)c2C(=O)O)n1`, the max response is reported as -8.52% (inactive).
In the case of `CCOP(=O)(OCC)Oc1nc(Cl)c(Cl)cc1Cl`, the max response is reported as -13.2% (inactive).
For `ClC1=C(Cl)C2(Cl)C3C4OC4C(Cl)C3C1(Cl)C2(Cl)Cl` (stereo not given), the max response was -17.2% (inactive).
In the case of `c1ccc2c(c1)oc1ccccc12`, the max response is reported as -8.74% (inactive).
In the case of `C1CC[CH]([Sn]([CH]2CCCCC2)[CH]2CCCCC2)CC1`, the Potency is reported as 31.6 µM (active).
For `N#Cc1c[nH]cc1-c1cccc2c1OC(F)(F)O2`, the max response was -14.2% (inactive).
With `CC(C)(C)OOC(C)(C)CCC(C)(C)OOC(C)(C)C` the max response was 0.0033% (inactive).
With `OC(c1ccc(Cl)cc1)(c1cncnc1)c1ccccc1Cl` (stereo not given) the max response was -17.1% (inactive).
In the case of `CNC(=O)O/N=C(\C)SC`, the max response is reported as -6.55% (inactive).
With `CCc1cnc(C2=NC(C)(C(C)C)C(=O)N2)c(C(=O)O)c1` (stereo not given) the max response was 4.64% (inactive).
